# Test system: CK2alpha1
# Settings: Highest Assay Concentration (M): 9.9999999999999995E-7
row,Structure (SMILES),IC50 [M]
1,O=C1NC(=O)/C(=C/c2ccc3ncccc3c2)S1 [RO4603632-000],5.79e-07
2,O=C1N=C(Nc2ccccc2)S/C1=C\c1ccc2ncccc2c1 [RO4493940-000],6.67e-08
3,CONC1=NC(=O)/C(=C/c2ccc3ncccc3c2)S1 [RO4613269-000],1.16e-07
4,COc1cc(Nc2ncc3c(C)nc(-c4cc5ccccc5[nH]4)n3n2)cc(OC)c1OC [GW869516X],8.51e-08

# Test system: CK2alpha2
# Settings: Highest Assay Concentration (M): 9.9999999999999995E-7
row,Structure (SMILES),IC50 [M]
1,O=C1NC(=O)/C(=C/c2ccc3ncccc3c2)S1 [RO4603632-000],3.72e-07
2,O=C1N=C(Nc2ccccc2)S/C1=C\c1ccc2ncccc2c1 [RO4493940-000],5.11e-08
3,CONC1=NC(=O)/C(=C/c2ccc3ncccc3c2)S1 [RO4613269-000],6.53e-08
4,COc1cc(Nc2ncc3c(C)nc(-c4cc5ccccc5[nH]4)n3n2)cc(OC)c1OC [GW869516X],3.37e-08
